Data as given in PubChem BioAssay.

Assay: probe aNog binding to arrayed compounds – biochemical, biotinylated probe, 635/667 nm fluorescence, primary screen (AID 1115);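 further: probe is biotinylated aNog protein used at 0.15 µg/mL for 1 h at 4 C; z-score combines 667 nm fluorescence of each spot with its signal to noise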
Conditions: small-molecule microarray, higher = more signal

| SMILES | composite z-score |
| --- | --- |
| C=CCN1C(=O)[C@@]2(O[C@@H](CCO)[C@H]([Si](C)(C)c3ccc(OC)cc3)[C@H]2C)c2cc(NC(C)=O)ccc21 | -0.234 |
| O=C1O[C@@H](c2ccccc2)[C@@H](c2ccccc2)N2[C@@H](c3ccc(O)cc3)[C@]3(C(=O)Nc4ccc(C#CCCO)cc43)[C@@H](C(=O)N3CCCCCCC3)[C@H]12 | 2.68 |
| NC(=O)[C@]1(Cc2ccccc2)N=C(c2ccc(OCCCO)cc2)O[C@@H]1c1ccccc1 | 1.42 |
| O=C1O[C@H](c2ccccc2)[C@H](c2ccccc2)N2[C@H]1[C@@H](C(=O)NC[C@H](O)c1ccccc1)[C@]1(C(=O)Nc3ccc(C#CC4=CCCCC4)cc31)[C@H]2c1ccc(O)cc1 | 0.0129 |
| C=C[C@H](C)[C@H](O)c1ccc(OCCO)cc1 | -0.278 |
| O=S(=O)(NCCCO)c1ccc(Br)cc1 | -0.122 |
| O=C1c2ccccc2[C@](Cc2ccccc2I)(C(=O)O)[C@H](c2ccc(CO)cc2)N1Cc1ccccc1C(F)(F)F | 0.689 |
| CCOC(=O)C1=C[C@@H](C(C)(C)C)N(S(=O)(=O)c2ccc(C)cc2)[C@H]1c1ccc(Cl)c(Cl)c1 | 0.863 |
| COCC1=C([C@H](O)CCc2ccccc2)[C@H](CO)[C@@H]2C(=O)N(Cc3ccccc3)C(=O)[C@@H]2C1 | -0.139 |
| C[N+](C)(C)CCCC[C@@H]1NC(=O)[C@H]2C[C@@H](C(=O)O)[C@@H](c3cccc(OCCO)c3)N2C1=O | 2.84 |
| COc1ccc([Si](C)(C)[C@H]2[C@H](CC(=O)N3CCC[C@H]3CO)O[C@@]3(C(=O)N(Cc4cccc(N5CCC5=O)c4)c4ccccc43)[C@@H]2C)cc1 | 0.572 |
